Laboratory results taken from the supplement of paper PMC7866885, “A novel bicyclic 2,4-diaminopyrimidine inhibitor of Streptococcus suis dihydrofolate reductase” (PeerJ, 2021).
± gives the standard deviation.

Each molecule was assayed on Streptococcus suis HE06 (assay: percent growth relative to DMSO control; higher = less growth inhibition). Settings: 10 µM; incubation time 18 h.
Description: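 CLSI broth microdilution: 5x10^4 CFU of Streptococcus suis (strain P1/7 or HE06) incubated with 10 µM Pathogen Box compound in cation-adjusted Mueller Hinton broth, 37 °C, 5% CO2, 18 h. Growth read as OD600 and expressed as percent of the DMSO-treated control (100%); mean ± SD of three independent experiments.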

Compound	percent growth
Nc1ncnc2[nH]nc(Cc3cccc4ccccc34)c12	104 ± 35%
CN1CCCN(C(c2ccccc2)c2ccc(Cl)cc2)CC1 (stereo not drawn)	91.9 ± 4.1%
Cc1nn(C)cc1C(C)Nc1nncc(-c2ccc(C(F)(F)F)cc2)n1 (stereo not drawn)	116 ± 20%
Brc1cncc(-c2cc(NCCCn3ccnc3)nc(-c3ccccc3)n2)c1	46.7 ± 37%
CC(C(=O)Nc1ccc2oc(-c3ccncc3)nc2c1)c1ccccc1 (stereo not drawn)	81.1 ± 11%
CC(=O)NCC1CN(c2ccc(-c3ccc(CNCc4cn[nH]n4)cc3)c(F)c2)C(=O)O1 (stereo not drawn)	0.542 ± 0.94%
Clc1ccc(CCNc2cc(-c3ccccc3)nc3ncnn23)cc1	79.8 ± 10%
CCc1ccccc1-n1c(C)cn2c3c(=O)n(C(C(=O)OC)C(C)C)c(=O)n(C)c3nc12 (stereo not drawn)	109 ± 4.8%
N=C(N)c1ccc(-c2cc(-c3ccccc3)on2)cc1	85.2 ± 3%
Cc1nnc(NCc2cccc(Cl)c2)c2ccccc12	80.1 ± 8.7%
COc1cccc(OCC(=O)c2ccc(Br)cc2)c1	57.7 ± 50%
CC1(C)Cc2c(c(N3CCOCC3)nc3snc(Br)c23)CO1	94.1 ± 2%
CCOc1ccc2cc(-c3nn(C(C)(C)C)c(N)c3C(N)=O)cnc2c1	77.6 ± 17%
CC(C)=CCC/C(C)=C\CNCCNC1C2CC3CC(C2)CC1C3 (stereo not drawn)	0.0687 ± 0.12%
O=C(Nc1c(O)cccc1-c1nc2c(C(=O)O)cccc2o1)c1cc(-c2ccccc2)on1	61.5 ± 26%
C[C@H]1COc2c(N3CCN(C)CC3)c(F)cc3c(=O)c(C(=O)O)cn1c23	1.93 ± 0.63%
CCCCc1ccc(C(=O)Nc2nccc3ccccc23)nc1	32.4 ± 32%
c1ccc(Oc2ccc(-c3cc(C4CCOCC4)[nH]n3)cc2)cc1	59.7 ± 17%
CCc1nc2ccccc2n1CC(O)COc1cc(C)ccc1Cl (stereo not drawn)	65.7 ± 22%

Compound	percent growth
O=C(Nc1ccc(N2CCNCC2)nc1)c1oc(-c2ccccc2)nc1C(F)(F)F	93.7 ± 20%
FC(F)(F)c1nnc2ccc(Cl)nn12	74.8 ± 22%
CN1CCN(c2cc(-c3ccc(F)cc3)nc(-c3ccncc3)n2)CC1	83.6 ± 3.7%
Cc1nn(C(=O)Nc2cccc(C(F)(F)F)c2)c(C)c1Sc1ncccn1	25.4 ± 40%
Cc1ncc(-c2ccnc(Nc3ccc(S(C)(=O)=O)cc3)n2)n1C(C)C	89.7 ± 4.3%
Nc1cccnc1Nc1ccc(Cl)cc1	94.6 ± 4.4%
Cc1cc(NCCc2ccccc2)nc(NC(=N)Nc2ccc(Cl)cc2)n1	148 ± 68%
CCCCN(CCCC)c1c(C#N)cc(S(=O)(=O)Nc2ccccc2)cc1C#N	86.6 ± 25%
CCN(CC)C(=O)N1CCN(C)CC1	92.6 ± 6.9%
Cc1ccc2nc(C)c(-c3ccn(Cc4ccccc4)n3)n2c1	90 ± 35%
CC(c1cc(Cl)cc(Cl)c1)N(C)c1ncc2c(N)nc(N)nc2n1 (stereo not drawn)	84.7 ± 21%
COc1cccc(-c2cc3c(Nc4cccnc4)nccc3[nH]2)c1	226 ± 230%
O=C(Nc1nc(-c2ccccn2)cs1)c1cncn1-c1ccccc1	13.4 ± 19%
O=C(Nc1ccc(N2CCNCC2)cc1)c1ccn2ncc(-c3cccc(Cl)c3)c2n1	98.9 ± 27%
COc1cccc(CC(=O)N2CCC(n3c(C)nc4ccc(F)cc43)CC2)c1	104 ± 52%
O=C(OCc1ccccc1)N1CCC(c2cc(-c3ccncc3)c(-c3ccc(F)cc3)[nH]2)CC1	126 ± 61%
Cc1ccc2[nH]c(C3CCCNC3)c(-c3ccncc3)c2c1 (stereo not drawn)	108 ± 31%
COc1ccc(-c2nn(C(C)C)c3ncnc(N)c23)cc1OC	112 ± 26%
Cc1cc(OCC(=O)Nc2ccc(C(C)C)cc2)n(C)c(=O)c1C#N	99.6 ± 7.3%
